{"source": "PubChem BioAssay (NCATS)", "assay_in_all_cases": "qHTS profiling for inhibitors of Plasmodium falciparum proliferation (AID 504749); also: nearly all actives have a fitted effect of over 60% in size", "settings_in_all_cases": "P. falciparum in erythrocytes, SYBR Green DNA, 72 h; series mostly up to 28.7 µM", "key": {"[1]": {"test_system": "7G8", "summary_of_the_method": "(§1)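 P. falciparum-infected erythrocytes (0.3% parasitemia, 2.5% hematocrit) incubated with compound 72 h at 37 C, 5% CO2. Parasite DNA detected by SYBR Green after lysis, overnight at room temperature; normalised to 0.29 uM artemisinin and DMSO.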"}, "[2]": {"test_system": "ATS189", "summary_of_the_method": "as §1"}, "[3]": {"test_system": "CP185", "summary_of_the_method": "as §1"}, "[4]": {"test_system": "CP192", "summary_of_the_method": "as §1"}, "[5]": {"test_system": "CP201", "summary_of_the_method": "as §1"}, "[6]": {"test_system": "CP238", "summary_of_the_method": "as §1"}, "[7]": {"test_system": "CP247", "summary_of_the_method": "as §1"}, "[8]": {"test_system": "CP262", "summary_of_the_method": "as §1"}, "[9]": {"test_system": "CP265", "summary_of_the_method": "as §1"}, "[10]": {"test_system": "CP266", "summary_of_the_method": "as §1"}, "[11]": {"test_system": "CP268", "summary_of_the_method": "as §1"}, "[12]": {"test_system": "CP286", "summary_of_the_method": "as §1"}, "[13]": {"test_system": "CP291", "summary_of_the_method": "as §1"}, "[14]": {"test_system": "CP305", "summary_of_the_method": "as §1"}, "[15]": {"test_system": "DIV30", "summary_of_the_method": "as §1"}, "[16]": {"test_system": "GB4", "summary_of_the_method": "as §1"}, "[17]": {"test_system": "P94_40", "summary_of_the_method": "as §1"}, "[18]": {"test_system": "PAD", "summary_of_the_method": "as §1"}, "[19]": {"test_system": "PC26", "summary_of_the_method": "as §1"}, "[20]": {"test_system": "TAB109", "summary_of_the_method": "as §1"}}, "note": "Results filed as inconclusive are left out. Where a call stands in place of a potency, no number is given. The source made the active and inactive calls. Calls follow the shape of the dose curve; as a rule, active = well fitted inhibition curve with a large enough effect; inconclusive = small, poorly fitted or top-dose-only effect; inactive = flat fitted curve, though single readings scatter. Potency is read from the fitted curve at half-maximal effect.", "data": [{"smiles": "C[N+]1(C)C2CC[C@H]1CC(OC(=O)[C@@H](CO)c1ccccc1)C2", "note": "(stereo not given in full)", "values": [{"measurement": "Potency", "setting": "[1]", "result": "inactive"}, {"measurement": "Potency", "setting": "[2]", "result": "inactive"}, {"measurement": "Potency", "setting": "[3]", "result": "inactive"}, {"measurement": "Potency", "setting": "[4]", "result": "inactive"}, {"measurement": "Potency", "setting": "[5]", "result": "inactive"}, {"measurement": "Potency", "setting": "[6]", "result": "inactive"}, {"measurement": "Potency", "setting": "[7]", "result": "inactive"}, {"measurement": "Potency", "setting": "[8]", "result": "inactive"}, {"measurement": "Potency", "setting": "[9]", "result": "inactive"}, {"measurement": "Potency", "setting": "[10]", "result": "inactive"}, {"measurement": "Potency", "setting": "[11]", "result": "inactive"}, {"measurement": "Potency", "setting": "[12]", "result": "inactive"}, {"measurement": "Potency", "setting": "[13]", "result": "inactive"}, {"measurement": "Potency", "setting": "[14]", "result": "inactive"}, {"measurement": "Potency", "setting": "[15]", "result": "inactive"}, {"measurement": "Potency", "setting": "[16]", "result": "inactive"}, {"measurement": "Potency", "setting": "[17]", "result": "inactive"}, {"measurement": "Potency", "setting": "[18]", "result": "inactive"}, {"measurement": "Potency", "setting": "[19]", "result": "inactive"}, {"measurement": "Potency", "setting": "[20]", "result": "inactive"}]}, {"smiles": "C[C@@H]1O[C@@H](O[C@H]2C[C@@H](O)[C@@]3(CO)[C@H]4[C@H](O)C[C@]5(C)[C@@H](C6=CC(=O)OC6)CC[C@]5(O)[C@H]4CC[C@@]3(O)C2)[C@@H](O)[C@H](O)[C@H]1O", "values": [{"measurement": "Potency", "setting": "[1]", "result": "inactive"}, {"measurement": "Potency", "setting": "[2]", "result": "inactive"}, {"measurement": "Potency", "setting": "[3]", "result": "inactive"}, {"measurement": "Potency", "setting": "[4]", "result": "inactive"}, {"measurement": "Potency", "setting": "[5]", "result": "inactive"}, {"measurement": "Potency", "setting": "[6]", "result": "inactive"}, {"measurement": "Potency", "setting": "[7]", "result": "inactive"}, {"measurement": "Potency", "setting": "[8]", "result": "inactive"}, {"measurement": "Potency", "setting": "[9]", "result": "inactive"}, {"measurement": "Potency", "setting": "[10]", "result": "inactive"}, {"measurement": "Potency", "setting": "[11]", "result": "inactive"}, {"measurement": "Potency", "setting": "[12]", "result": "inactive"}, {"measurement": "Potency", "setting": "[13]", "result": "inactive"}, {"measurement": "Potency", "setting": "[14]", "result": "inactive"}, {"measurement": "Potency", "setting": "[15]", "result": "inactive"}, {"measurement": "Potency", "setting": "[16]", "result": "inactive"}, {"measurement": "Potency", "setting": "[17]", "result": "inactive"}, {"measurement": "Potency", "setting": "[18]", "result": "inactive"}, {"measurement": "Potency", "setting": "[20]", "result": "inactive"}]}, {"smiles": "C=C[C@@H]1CN2CC[C@H]1C[C@H]2[C@H](O)c1ccnc2ccccc12", "values": [{"measurement": "Potency", "setting": "[1]", "result": "0.158 µM (active)"}, {"measurement": "Potency", "setting": "[2]", "result": "0.794 µM (active)"}, {"measurement": "Potency", "setting": "[3]", "result": "1.26 µM (active)"}, {"measurement": "Potency", "setting": "[4]", "result": "0.953 µM (active)"}, {"measurement": "Potency", "setting": "[5]", "result": "1.51 µM (active)"}, {"measurement": "Potency", "setting": "[6]", "result": "1.41 µM (active)"}, {"measurement": "Potency", "setting": "[7]", "result": "2.24 µM (active)"}, {"measurement": "Potency", "setting": "[8]", "result": "0.379 µM (active)"}, {"measurement": "Potency", "setting": "[9]", "result": "0.891 µM (active)"}, {"measurement": "Potency", "setting": "[10]", "result": "1.51 µM (active)"}, {"measurement": "Potency", "setting": "[11]", "result": "1.2 µM (active)"}, {"measurement": "Potency", "setting": "[12]", "result": "0.794 µM (active)"}, {"measurement": "Potency", "setting": "[13]", "result": "0.675 µM (active)"}, {"measurement": "Potency", "setting": "[14]", "result": "0.757 µM (active)"}, {"measurement": "Potency", "setting": "[15]", "result": "0.757 µM (active)"}, {"measurement": "Potency", "setting": "[16]", "result": "0.169 µM (active)"}, {"measurement": "Potency", "setting": "[17]", "result": "0.398 µM (active)"}, {"measurement": "Potency", "setting": "[18]", "result": "0.501 µM (active)"}, {"measurement": "Potency", "setting": "[19]", "result": "0.426 µM (active)"}, {"measurement": "Potency", "setting": "[20]", "result": "0.178 µM (active)"}]}, {"smiles": "O=C1C[C@@H]2OCC=C3CN4CC[C@]56c7ccccc7N1[C@@H]5[C@@H]2[C@H]3C[C@H]46", "note": "(tested in a mixture with another compound)", "values": [{"measurement": "Potency", "setting": "[19]", "result": "inactive"}]}, {"smiles": "C[C@@H](Cc1ccc(O)cc1)NC[C@@H](O)c1cc(O)cc(O)c1", "values": [{"measurement": "Potency", "setting": "[1]", "result": "inactive"}, {"measurement": "Potency", "setting": "[2]", "result": "inactive"}, {"measurement": "Potency", "setting": "[3]", "result": "inactive"}, {"measurement": "Potency", "setting": "[4]", "result": "inactive"}, {"measurement": "Potency", "setting": "[5]", "result": "inactive"}, {"measurement": "Potency", "setting": "[6]", "result": "inactive"}, {"measurement": "Potency", "setting": "[7]", "result": "inactive"}, {"measurement": "Potency", "setting": "[8]", "result": "inactive"}, {"measurement": "Potency", "setting": "[9]", "result": "inactive"}, {"measurement": "Potency", "setting": "[10]", "result": "inactive"}, {"measurement": "Potency", "setting": "[11]", "result": "inactive"}, {"measurement": "Potency", "setting": "[12]", "result": "inactive"}, {"measurement": "Potency", "setting": "[13]", "result": "inactive"}, {"measurement": "Potency", "setting": "[14]", "result": "inactive"}, {"measurement": "Potency", "setting": "[15]", "result": "inactive"}, {"measurement": "Potency", "setting": "[16]", "result": "inactive"}, {"measurement": "Potency", "setting": "[17]", "result": "inactive"}, {"measurement": "Potency", "setting": "[18]", "result": "inactive"}, {"measurement": "Potency", "setting": "[19]", "result": "inactive"}, {"measurement": "Potency", "setting": "[20]", "result": "inactive"}]}]}
